Values joined by “and” are separate entries in the source; they are usually repeats but may differ in a detail not shown here. Identical values can stand only once. About 2,000 (36%) of roughly 5,500 compounds were called active. Inconclusive results (about 18%) are left out. Rule as the data show it: active = normalized growth mostly below about 0.91 (no sharp cut-off); inconclusive = no clear call, values can overlap the other calls; inactive = mostly above about 0.92. Some of the results follow.
Assay: chemical genetic growth profiling, strain panel (AID 1159580);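 also: tested at 20 µM; growth read once vehicle control cultures reached saturation at 30 °C; 1 = growth at the plate median or of vehicle wells; lower values mean less growth of the strain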
Conditions: growth OD

## Cc1cc(O)c2c(c1)Cc1cccc(O)c1C2=O
S. cerevisiae deletion strains, locus YAL013W, strain DEP1, stronger effect = lower value
  normalized growth: 0.978 (inactive)
S. cerevisiae deletion strains, locus YBR021W, strain FUR4, stronger effect = lower value
  normalized growth: 1.09 (inactive)
S. cerevisiae deletion strains, locus YBR229C, strain ROT2, stronger effect = lower value
  normalized growth: 1.02 (inactive)
S. cerevisiae deletion strains, locus YCL029C, strain bik1, stronger effect = lower value
  normalized growth: 1.01 (inactive)
S. cerevisiae deletion strains, locus YDL035C, strain GPR1, stronger effect = lower value
  normalized growth: 0.978 (inactive)
S. cerevisiae deletion strains, locus YDL074C, strain BRE1, stronger effect = lower value
  normalized growth: 0.832 (inactive)
S. cerevisiae deletion strains, locus YDL101C, strain DUN1, stronger effect = lower value
  normalized growth: 0.951 (inactive)
S. cerevisiae deletion strains, locus YDL134C, strain PPH21, stronger effect = lower value
  normalized growth: 0.992 (inactive)
S. cerevisiae deletion strains, locus YDL185W, strain tfp1, stronger effect = lower value
  normalized growth: 1 (inactive)
S. cerevisiae deletion strains, locus YDL192W, strain arf1, stronger effect = lower value
  normalized growth: 1.02 (inactive)
S. cerevisiae deletion strains, locus YDR101C, strain arx1, stronger effect = lower value
  normalized growth: 1.01 (inactive)
S. cerevisiae deletion strains, locus YDR150W, strain NUM1, stronger effect = lower value
  normalized growth: 1.02 (inactive)
S. cerevisiae deletion strains, locus YDR162C, strain NBP2, stronger effect = lower value
  normalized growth: 0.905 (inactive)
S. cerevisiae deletion strains, locus YDR318W, strain mcm21, stronger effect = lower value
  normalized growth: 0.982 (inactive)
S. cerevisiae deletion strains, locus YDR388W, stronger effect = lower value
  normalized growth: 0.998 (inactive)
S. cerevisiae deletion strains, locus YDR502C, strain sam2, stronger effect = lower value
  normalized growth: 1 (inactive)
S. cerevisiae deletion strains, locus YEL061C, strain CIN8, stronger effect = lower value
  normalized growth: 0.848 (active)
S. cerevisiae deletion strains, locus YER110C, stronger effect = lower value
  normalized growth: 1.01 (inactive)
S. cerevisiae deletion strains, locus YER155C, strain BEM2, stronger effect = lower value
  normalized growth: 1.02 (inactive)
S. cerevisiae deletion strains, locus YER167W, strain BCK2, stronger effect = lower value
  normalized growth: 0.941 (inactive)
S. cerevisiae deletion strains, locus YGL078C, strain dbp3, stronger effect = lower value
  normalized growth: 1.02 (inactive)
S. cerevisiae deletion strains, locus YGL086W, strain mad1, stronger effect = lower value
  normalized growth: 0.979 (inactive)
S. cerevisiae deletion strains, locus YGL248W, strain PDE1, stronger effect = lower value
  normalized growth: 0.958 (inactive)
S. cerevisiae deletion strains, locus YGR078C, strain PAC10, stronger effect = lower value
  normalized growth: 0.979 (inactive)
S. cerevisiae deletion strains, locus YGR135W, strain pre9, stronger effect = lower value
  normalized growth: 1.02 (inactive)
S. cerevisiae deletion strains, locus YGR229C, strain SMI1, stronger effect = lower value
  normalized growth: 0.677 (active)
S. cerevisiae deletion strains, locus YGR252W, strain gcn5, stronger effect = lower value
  normalized growth: 0.914 (inactive)
S. cerevisiae deletion strains, locus YHR030C, strain SLT2, stronger effect = lower value
  normalized growth: 0.96 (inactive) and 1.05 (inactive)
S. cerevisiae deletion strains, locus YHR079C, strain IRE1 (second series), stronger effect = lower value
  normalized growth: 1.02 (inactive)
S. cerevisiae deletion strains, locus YHR079C, strain IRE1, stronger effect = lower value
  normalized growth: 1.04 (inactive)
S. cerevisiae deletion strains, locus YHR094C, strain hxt1, stronger effect = lower value
  normalized growth: 1.01 (inactive)
S. cerevisiae deletion strains, locus YHR129C, strain ARP1, stronger effect = lower value
  normalized growth: 0.926 (inactive)
S. cerevisiae deletion strains, locus YHR200W, strain rpn10, stronger effect = lower value
  normalized growth: 1.05 (inactive)
S. cerevisiae deletion strains, locus YIL066C, strain RNR3, stronger effect = lower value
  normalized growth: 0.717 (active)
S. cerevisiae deletion strains, locus YIL073C, strain SPO22, stronger effect = lower value
  normalized growth: 0.898 (inactive)
S. cerevisiae deletion strains, locus YIL125W, strain kgd1, stronger effect = lower value
  normalized growth: 0.998 (inactive)
S. cerevisiae deletion strains, locus YIR030C, strain dcg1, stronger effect = lower value
  normalized growth: 1.1 [resistant] (active)
S. cerevisiae deletion strains, locus YJL095W, strain BCK1, stronger effect = lower value
  normalized growth: 0.573 (active) and 1.05 (inactive)
S. cerevisiae deletion strains, locus YJL134W, strain LCB3, stronger effect = lower value
  normalized growth: 1.01 (inactive)
S. cerevisiae deletion strains, locus YJL168C, strain set2, stronger effect = lower value
  normalized growth: 1 (inactive)
S. cerevisiae deletion strains, locus YJL187C, strain SWE1 (second series), stronger effect = lower value
  normalized growth: 0.742 (active)
S. cerevisiae deletion strains, locus YJR043C, strain POL32, stronger effect = lower value
  normalized growth: 1.01 (inactive)
S. cerevisiae deletion strains, locus YJR066W, strain TOR1, stronger effect = lower value
  normalized growth: 0.938 (inactive)
S. cerevisiae deletion strains, locus YJR075W, strain HOC1, stronger effect = lower value
  normalized growth: 0.971 (inactive)
S. cerevisiae deletion strains, locus YKL009W, strain mrt4, stronger effect = lower value
  normalized growth: 1.05 (inactive)
S. cerevisiae deletion strains, locus YKL068W, stronger effect = lower value
  normalized growth: 1.02 (inactive)
S. cerevisiae deletion strains, locus YKL085W, strain MDH1 (second series), stronger effect = lower value
  normalized growth: 1.03 (inactive)
S. cerevisiae deletion strains, locus YKL085W, strain MDH1, stronger effect = lower value
  normalized growth: 1.03 (inactive)
S. cerevisiae deletion strains, locus YKL190W, strain CNB1, stronger effect = lower value
  normalized growth: 0.995 (inactive)
S. cerevisiae deletion strains, locus YKR001C, strain vps1, stronger effect = lower value
  normalized growth: 0.865 (active)
S. cerevisiae deletion strains, locus YLR039C, strain RIC1, stronger effect = lower value
  normalized growth: 0.261 (active)
S. cerevisiae deletion strains, locus YLR058C, strain SHM2, stronger effect = lower value
  normalized growth: 0.922 (inactive)
S. cerevisiae deletion strains, locus YLR102C, strain apc9, stronger effect = lower value
  normalized growth: 1.05 (inactive)
S. cerevisiae deletion strains, locus YLR113W, strain HOG1, stronger effect = lower value
  normalized growth: 1.05 (inactive)
S. cerevisiae deletion strains, locus YLR262C, strain YPT6, stronger effect = lower value
  normalized growth: 0.517 (active)
S. cerevisiae deletion strains, locus YLR268W, strain sec22, stronger effect = lower value
  normalized growth: 0.93 (inactive)
S. cerevisiae deletion strains, locus YLR330W, strain CHS5, stronger effect = lower value
  normalized growth: 0.957 (inactive)
S. cerevisiae deletion strains, locus YLR342W, strain FKS1 (second series), stronger effect = lower value
  normalized growth: 0.918 (inactive)
S. cerevisiae deletion strains, locus YLR371W, strain rom2, stronger effect = lower value
  normalized growth: 1.02 (inactive)
S. cerevisiae deletion strains, locus YLR418C, strain cdc73, stronger effect = lower value
  normalized growth: 0.902 (inactive)
S. cerevisiae deletion strains, locus YML016C, strain PPZ1, stronger effect = lower value
  normalized growth: 0.999 (inactive)
S. cerevisiae deletion strains, locus YML032C, strain rad52, stronger effect = lower value
  normalized growth: 0.906 (inactive)
S. cerevisiae deletion strains, locus YML124C, strain tub3, stronger effect = lower value
  normalized growth: 1.03 (inactive)
S. cerevisiae deletion strains, locus YMR078C, strain ctf18, stronger effect = lower value
  normalized growth: 0.974 (inactive)
S. cerevisiae deletion strains, locus YMR223W, strain ubp8, stronger effect = lower value
  normalized growth: 1.06 (inactive)
S. cerevisiae deletion strains, locus YMR307W, strain GAS1, stronger effect = lower value
  normalized growth: 0.874 (inactive)
S. cerevisiae deletion strains, locus YNL067W, strain RPL9B, stronger effect = lower value
  normalized growth: 0.932 (inactive)
S. cerevisiae deletion strains, locus YNL183C, strain NPR1, stronger effect = lower value
  normalized growth: 0.967 (inactive)
S. cerevisiae deletion strains, locus YNL233W, strain BNI4, stronger effect = lower value
  normalized growth: 0.946 (inactive)
S. cerevisiae deletion strains, locus YNL250W, strain rad50, stronger effect = lower value
  normalized growth: 0.962 (inactive)
S. cerevisiae deletion strains, locus YNL271C, strain bni1, stronger effect = lower value
  normalized growth: 1.01 (inactive)
S. cerevisiae deletion strains, locus YNL298W, strain CLA4, stronger effect = lower value
  normalized growth: 0.999 (inactive)
S. cerevisiae deletion strains, locus YNL307C, strain MCK1, stronger effect = lower value
  normalized growth: 1 (inactive)
S. cerevisiae deletion strains, locus YNL322C, strain KRE1, stronger effect = lower value
  normalized growth: 0.987 (inactive)
S. cerevisiae deletion strains, locus YNR052C, strain pop2, stronger effect = lower value
  normalized growth: 0.949 (inactive)
S. cerevisiae deletion strains, locus YOL006C, strain TOP1, stronger effect = lower value
  normalized growth: 0.261 (active)
S. cerevisiae deletion strains, locus YOL012C, strain htz1
  normalized growth: 0.675 (inactive)
S. cerevisiae deletion strains, locus YOL147C, strain pex11, stronger effect = lower value
  normalized growth: 1.05 (inactive)
S. cerevisiae deletion strains, locus YOR061W, strain CKA2, stronger effect = lower value
  normalized growth: 0.995 (inactive)
S. cerevisiae deletion strains, locus YOR069W, strain VPS5, stronger effect = lower value
  normalized growth: 0.951 (inactive)
S. cerevisiae deletion strains, locus YOR136W, strain idh2, stronger effect = lower value
  normalized growth: 1 (inactive)
S. cerevisiae deletion strains, locus YOR144C, strain elg1, stronger effect = lower value
  normalized growth: 1.06 (inactive)
S. cerevisiae deletion strains, locus YOR184W, strain ser1, stronger effect = lower value
  normalized growth: 0.984 (inactive)
S. cerevisiae deletion strains, locus YOR231W, strain MKK1, stronger effect = lower value
  normalized growth: 1.07 (inactive)
S. cerevisiae deletion strains, locus YOR316C, strain cot1, stronger effect = lower value
  normalized growth: 1.06 (inactive)
S. cerevisiae deletion strains, locus YPL055C, strain LGE1, stronger effect = lower value
  normalized growth: 0.753 (active)
S. cerevisiae deletion strains, locus YPL241C, strain CIN2, stronger effect = lower value
  normalized growth: 0.982 (inactive)
S. cerevisiae deletion strains, locus YPL256C, strain CLN2, stronger effect = lower value
  normalized growth: 1.09 (inactive)
S. cerevisiae deletion strains, locus YPR119W, strain clb2, stronger effect = lower value
  normalized growth: 1.05 (inactive)
S. cerevisiae deletion strains, locus YPR141C, strain kar3, stronger effect = lower value
  normalized growth: 1.02 (inactive)
S. cerevisiae deletion strains, locus YPR163C, strain tif3, stronger effect = lower value
  normalized growth: 0.982 (inactive)
S. cerevisiae deletion strains, locus YPR167C, strain met16, stronger effect = lower value
  normalized growth: 1.06 (inactive)
S. cerevisiae deletion strains, strain wtn01, stronger effect = lower value
  normalized growth: 0.997 (inactive)
S. cerevisiae strains, strain wild type, stronger effect = lower value
  normalized growth: 0.881 (active)

Source: PubChem BioAssay AID1159580 (chemical genetic matrix, 2015)
